Common to all, as to settings: mRNA level, 48 h; actives raise or lower the signal
Read-out in assay [1]: adenosine kinase (ADK) gene, ADK (gene 132)
Put plainly: LTEA_HepaRG_ADK: Life Technologies and Expression Analysis (LTEA) Assay for adenosine kinase (ADK) gene using HepaRG (AID 2283471). The method, boiled down:
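Read-out is ADK transcript level measured by qRT-PCR and normalised to three housekeeping genes. Cells are human HepaRG, dosed for 48 h at up to 100 uM in 0.5% DMSO. Gain or loss of signal is fitted against DMSO controls.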

Read-out in assay [2]: Alpha-fetoprotein (AFP) gene, AFP (gene 174)
Put plainly: LTEA_HepaRG_AFP: Life Technologies and Expression Analysis (LTEA) Assay for Alpha-fetoprotein (AFP) gene using HepaRG (AID 2283472). The method, boiled down:
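AFP transcript measured by TaqMan qRT-PCR with three housekeeping genes for normalization, after 48 h chemical treatment of HepaRG cells (top 100 uM, half-log steps, 0.5% DMSO). Gain or loss fitted against vehicle.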

Read-out in the next assay: BCL2L11 (gene 10018)
The assay can be described thus: LTEA_HepaRG_BCL2L11: Life Technologies and Expression Analysis (LTEA) Assay for Bcl-2 (BCL2L11) gene using HepaRG (AID 2283473). A digest of the protocol: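 Differentiated human HepaRG cells were exposed 48 h in serum-free induction medium to eight half-log concentrations up to 100 uM in 0.5% DMSO, in duplicate. BCL2L11 mRNA was quantified by TaqMan qRT-PCR, normalized to ACTB, GAPDH and POLR2A; induction or repression fitted versus DMSO.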

Read-out in assay [3]: Apolipoprotein A-V (APOA5) gene, APOA5 (gene 116519)
Put plainly: LTEA_HepaRG_APOA5: Life Technologies and Expression Analysis (LTEA) Assay for Apolipoprotein A-V (APOA5) gene using HepaRG (AID 2283474). The method, boiled down: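 Differentiated HepaRG cells in serum-free induction medium, exposed 48 h in duplicate to eight half-log concentrations topping at 100 uM (0.5% DMSO). APOA5 mRNA by Fluidigm TaqMan qRT-PCR, normalized to ACTB, GAPDH and POLR2A; bidirectional fit versus DMSO.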

Read-out in assay [4]: Bcl-2 (BID) gene, BID (gene 637)
Put plainly: LTEA_HepaRG_BID: Life Technologies and Expression Analysis (LTEA) Assay for Bcl-2 (BID) gene using HepaRG (AID 2283476). The method, boiled down:
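Duplicate 48 h treatments of HepaRG cells in serum-free induction medium spanned 100 uM downward in half-log steps, 0.5% DMSO. Transcript change quantified by qRT-PCR against three housekeeping genes, fitted up or down versus DMSO.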

Read-out in a further assay: Caspase-3 (Homo sapiens) (UniProt P42574)
Put plainly: LTEA_HepaRG_CASP3: Life Technologies and Expression Analysis (LTEA) Assay for cysteine-aspartic acid protease (CASP3) using HepaRG (AID 2283477). The method, boiled down:
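Differentiated HepaRG cells, plated 48 h, were treated in duplicate in serum-free induction medium for 48 h with eight half-log concentrations up to 100 uM in 0.5% DMSO. CASP3 mRNA measured by qRT-PCR, normalized to ACTB, GAPDH, POLR2A.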

Read-out in assay [5]: Cytochrome P450 (CYP24A1), CYP24A1 (gene 1591)
Put plainly: LTEA_HepaRG_CYP24A1: Life Technologies and Expression Analysis (LTEA) Assay for Cytochrome P450 (CYP24A1) using HepaRG (AID 2283478). The method, boiled down:
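HepaRG cells plated 48 h, then exposed in duplicate in serum-free induction medium for 48 h to 8-point half-log series from 100 uM in 0.5% DMSO. CYP24A1 mRNA by Fluidigm qRT-PCR, normalized to ACTB, GAPDH, POLR2A; bidirectional fit versus DMSO.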

Read-out in assay [6]: cysteine-aspartic acid protease (CASP8), CASP8 (gene 841)
Put plainly: LTEA_HepaRG_CASP8: Life Technologies and Expression Analysis (LTEA) Assay for cysteine-aspartic acid protease (CASP8) using HepaRG (AID 2283480). A digest of the protocol:
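qRT-PCR readout of CASP8 mRNA, normalized to three housekeeping genes, after 48 h chemical exposure of HepaRG cells; 8-point half-log series, top 100 uM, 0.5% DMSO vehicle. Bidirectional curve fitting against DMSO baseline.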

Read-out in assay [7]: Cytochrome P450 (CYP2B6), CYP2B6 (gene 1555)
Put plainly: LTEA_HepaRG_CYP2B6: Life Technologies and Expression Analysis (LTEA) Assay for Cytochrome P450 (CYP2B6) using HepaRG (AID 2283481). A digest of the protocol: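 Differentiated human HepaRG cells in serum-free induction medium, dosed in duplicate for 48 h over 8 half-log concentrations topping at 100 uM (0.5% DMSO). CYP2B6 mRNA measured by TaqMan qRT-PCR, normalized to ACTB, GAPDH, POLR2A; bidirectional fit versus DMSO.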

Read-out in assay [8]: Cytochrome P450 2C19 (Homo sapiens) (UniProt P33261)
Put plainly: LTEA_HepaRG_CYP2C19: Life Technologies and Expression Analysis (LTEA) Assay for CYP2C19 using HepaRG (AID 2283482). A digest of the protocol:
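Differentiated HepaRG cells in serum-free induction medium exposed 48 h in duplicate, 8 concentrations from 100 uM by half-log steps in 0.5% DMSO. CYP2C19 mRNA measured by TaqMan qRT-PCR, normalized to ACTB, GAPDH, POLR2A. Bidirectional fit versus DMSO.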

Read-out in a further assay: CYP2C8 (gene 1558)
Put plainly: LTEA_HepaRG_CYP2C8: Life Technologies and Expression Analysis (LTEA) Assay for CYP2C8 using HepaRG (AID 2283483). A digest of the protocol:
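HepaRG (human liver line), 48 h chemical exposure, 8-pt half-log series from 100 uM, 0.5% DMSO vehicle. Readout: CYP2C8 transcript by qRT-PCR, housekeeping-normalized. Bidirectional fit vs DMSO baseline.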

Read-out in a further assay: CYP2C9 (gene 1559)
The assay can be described thus: LTEA_HepaRG_CYP2C9: Life Technologies and Expression Analysis (LTEA) Assay for CYP2C9 using HepaRG (AID 2283484). The method, boiled down: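 HepaRG, 48 h dosing, 8-pt half-log series, top 100 uM, 0.5% DMSO vehicle. Read-out: CYP2C9 transcript by TaqMan qRT-PCR, housekeeping-normalized (ACTB/GAPDH/POLR2A). Gain or loss fitted vs DMSO baseline.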

Read-out in a further assay: CYP2E1 (gene 1571)
The assay can be described thus: LTEA_HepaRG_CYP2E1: Life Technologies and Expression Analysis (LTEA) Assay for CYP2E1 using HepaRG (AID 2283485). A digest of the protocol: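 CYP2E1 transcript measured by Fluidigm qRT-PCR against three housekeeping genes in human HepaRG cells treated 48 h (top 100 uM, half-log steps, 0.5% DMSO vehicle). Gain or loss fitted relative to DMSO baseline.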

Read-out in another assay: CYP4A11 (gene 1579)
The assay can be described thus: LTEA_HepaRG_CYP4A11: Life Technologies and Expression Analysis (LTEA) Assay for CYP4A11 using HepaRG (AID 2283486). A digest of the protocol:
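Differentiated HepaRG cells, 48 h after plating, exposed in duplicate for 48 h to 8 half-log concentrations up to 100 uM in 0.5% DMSO in serum-free induction medium. CYP4A11 mRNA measured by TaqMan qRT-PCR, normalized to ACTB, GAPDH and POLR2A.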

Read-out in assay [9]: Cytochrome P450 3A4 (Homo sapiens) (UniProt P08684)
Put plainly: LTEA_HepaRG_CYP3A4: Life Technologies and Expression Analysis (LTEA) Assay for CYP3A4 using HepaRG (AID 2283487). A digest of the protocol: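 HepaRG, 48 h exposure, 8-pt CRC from 100 uM (half-log), 0.5% DMSO, duplicates; serum-free induction medium. Readout: CYP3A4 mRNA, qRT-PCR, ACTB/GAPDH/POLR2A normalization. Bidirectional fit vs DMSO.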

Read-out in assay [10]: DNA damage-inducible transcript 3 (DDIT3), DDIT3 (gene 1649)
Put plainly: LTEA_HepaRG_DDIT3: Life Technologies and Expression Analysis (LTEA) Assay for DNA damage-inducible transcript 3 (DDIT3) using HepaRG (AID 2283488). A digest of the protocol: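 DDIT3 transcript was quantified by qRT-PCR with ACTB/GAPDH/POLR2A normalization after 48 h chemical treatment of differentiated HepaRG cells in 0.5% DMSO. Dosing was eight-point, half-log, top 100 uM, duplicate wells. Curves fitted bidirectionally versus DMSO.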

Read-out in assay [11]: Pro-epidermal growth factor (Homo sapiens) (UniProt P01133)
The assay can be described thus: LTEA_HepaRG_EGF: Life Technologies and Expression Analysis (LTEA) Assay for Epidermal growth factor (EGF) using HepaRG (AID 2283489). A digest of the protocol: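 HepaRG cells (~100,000/well, 48 h pre-culture) exposed in duplicate for 48 h in serum-free induction medium to 8 half-log concentrations up to 100 uM in 0.5% DMSO. EGF mRNA by qRT-PCR, normalized to ACTB/GAPDH/POLR2A; bidirectional fit versus DMSO.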

Read-out in assay [12]: Bcl-2 (BAX) gene, BAX (gene 581)
The assay can be described thus: LTEA_HepaRG_BAX: Life Technologies and Expression Analysis (LTEA) Assay for Bcl-2 (BAX) gene using HepaRG (AID 2283470). The method, boiled down:
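Gene expression measured by Fluidigm qRT-PCR with three housekeeping genes for normalisation. HepaRG cells, plated 48 h beforehand, treated 48 h at up to 100 uM (8-point, half-log) in 0.5% DMSO. Bidirectional fitting versus DMSO.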

Read-out in assay [13]: Cytochrome P450 (CYP1A2), CYP1A2 (gene 1544)
The assay can be described thus: LTEA_HepaRG_CYP1A2: Life Technologies and Expression Analysis (LTEA) Assay for Cytochrome P450 (CYP1A2) using HepaRG (AID 2283479). A digest of the protocol:
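Differentiated human HepaRG cells in serum-free induction medium exposed 48 hours in duplicate to 8 half-log concentrations from 100 uM, 0.5% DMSO. CYP1A2 mRNA quantified by qRT-PCR, normalized to ACTB, GAPDH and POLR2A; bidirectional fitting versus DMSO.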

Each structure is given as a SMILES string. Where “and” joins values, the source holds several entries; their conditions need not be identical. Equal values may be shown once. The source holds several records for some structures; these can differ, active in one and inactive in another. Calls of active or inactive are those of the source. The calls were made as follows: active = hit-call score of the fitted dose curve at least 0.9, where 1 is the maximum; inactive = score below 0.9.

Chain of Cytochrome P450 3A4 (Homo sapiens) (P08684 whole entry, looked up): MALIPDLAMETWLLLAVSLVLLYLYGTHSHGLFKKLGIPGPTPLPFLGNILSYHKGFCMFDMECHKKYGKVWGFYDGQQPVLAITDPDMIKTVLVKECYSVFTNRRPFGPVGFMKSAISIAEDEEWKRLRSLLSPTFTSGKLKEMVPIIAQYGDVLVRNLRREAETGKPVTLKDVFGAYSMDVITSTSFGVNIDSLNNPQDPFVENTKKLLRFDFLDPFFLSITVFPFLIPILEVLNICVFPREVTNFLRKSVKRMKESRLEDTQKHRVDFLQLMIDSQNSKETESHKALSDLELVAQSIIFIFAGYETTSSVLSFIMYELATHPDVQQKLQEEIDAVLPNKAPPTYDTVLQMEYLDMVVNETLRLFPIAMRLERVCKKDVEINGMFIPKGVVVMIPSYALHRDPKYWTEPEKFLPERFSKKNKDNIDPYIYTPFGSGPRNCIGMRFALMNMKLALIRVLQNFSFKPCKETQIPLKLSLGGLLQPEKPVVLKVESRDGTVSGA
Chain of Cytochrome P450 2C19 (Homo sapiens) (P33261 whole entry, looked up): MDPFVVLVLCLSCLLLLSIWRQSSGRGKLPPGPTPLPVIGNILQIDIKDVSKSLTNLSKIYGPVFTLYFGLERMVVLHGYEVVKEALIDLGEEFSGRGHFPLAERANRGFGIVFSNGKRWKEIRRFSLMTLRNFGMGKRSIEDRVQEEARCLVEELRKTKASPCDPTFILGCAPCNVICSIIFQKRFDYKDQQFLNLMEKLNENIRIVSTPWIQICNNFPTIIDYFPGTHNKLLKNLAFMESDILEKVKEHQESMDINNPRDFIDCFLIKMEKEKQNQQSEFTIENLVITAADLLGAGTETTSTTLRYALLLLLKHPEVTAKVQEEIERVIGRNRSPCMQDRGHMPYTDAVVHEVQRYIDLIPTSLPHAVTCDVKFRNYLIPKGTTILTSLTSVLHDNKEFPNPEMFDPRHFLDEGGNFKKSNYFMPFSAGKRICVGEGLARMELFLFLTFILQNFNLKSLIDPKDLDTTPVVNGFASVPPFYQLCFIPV
Chain of Caspase-3 (Homo sapiens) (P42574 whole entry, looked up): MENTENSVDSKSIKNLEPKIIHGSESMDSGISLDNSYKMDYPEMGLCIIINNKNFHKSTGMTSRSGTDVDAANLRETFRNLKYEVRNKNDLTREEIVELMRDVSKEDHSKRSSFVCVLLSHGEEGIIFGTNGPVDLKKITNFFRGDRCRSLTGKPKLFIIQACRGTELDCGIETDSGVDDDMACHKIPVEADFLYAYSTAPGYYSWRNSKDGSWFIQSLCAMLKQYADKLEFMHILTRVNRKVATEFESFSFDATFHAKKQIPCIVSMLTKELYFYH

For orientation: AC50 means the midpoint of the concentration-response curve, whichever way the signal moves. Turning to `OCCOc1ccccc1`, the outcome (in [1]; in [2]; with BCL2L11 (gene 10018); in assay [3]; in assay [4]; with Caspase-3 (Homo sapiens)) was inactive. For the same molecule, the molecule was classed as inactive (in assay [5]; in assay [6]; in [8]; with CYP2C8 (gene 1558); with CYP2C9 (gene 1559); with CYP2E1 (gene 1571)). In addition, the outcome (with CYP4A11 (gene 1579); in assay [9]; in [10]; in assay [11]) was inactive. In addition, the AC50 in [7] is 50 µM (active).

Take `CNC(=O)CSP(=S)(OC)OC`: the result (in assay [12]; in [1]; in [2]; with BCL2L11 (gene 10018); in assay [3]; in assay [4]) was inactive. Further, the result (in assay [5]; in assay [6]; in [8]; in the assay with CYP2C8 (gene 1558); with CYP2C9 (gene 1559); with CYP2E1 (gene 1571)) was inactive. Also, the call (in the assay with CYP4A11 (gene 1579); in assay [9]; in assay [10]; in assay [11]) was inactive. Further, in assay [7], the half-maximal activity concentration (AC50) was 23.1 µM (active).

On to `Oc1ccc(Cl)cc1Cc1ccccc1`, for which the molecule was called inactive (in assay [1]; in [2]; in the assay with BCL2L11 (gene 10018); in [4]; in assay [5]; in assay [13]). The call (in assay [6]; in assay [7]; in assay [8]; with CYP2C8 (gene 1558); with CYP2C9 (gene 1559); with CYP2E1 (gene 1571)) was inactive. In addition, the call (with CYP4A11 (gene 1579); in [9]; in assay [10]; in assay [11]) was inactive. Besides, the half-maximal activity concentration (AC50) in assay [2] was 82.5 µM (active) and 90 µM (active); in [8], 83.7 µM (active) and 50.5 µM (active); with CYP2C9 (gene 1559) it was 79.2 µM (active); in the assay with CYP2E1 (gene 1571) it was 50.5 µM (active); in the assay with CYP4A11 (gene 1579) it was 81.7 µM (active) and 81.2 µM (active).

Regarding `O=C(O)C(F)(F)C(F)(F)C(F)(F)C(F)(F)C(F)(F)C(F)(F)C(F)(F)F`, the outcome (in assay [12]; in [1]; in assay [2]; with BCL2L11 (gene 10018); in [4]; in [5]) was inactive. Besides, the result (in [6]; with CYP2C8 (gene 1558); with CYP2C9 (gene 1559); with CYP2E1 (gene 1571); in assay [9]; in assay [10]) was inactive. In addition, the molecule was called inactive in assay [11]. For the same molecule, the concentration at half-maximal activity (AC50) in assay [7] is 17.9 µM (active) and 3.15 µM (active); in assay [8] it was 9.92 µM (active) and 5.55 µM (active); with CYP2C8 (gene 1558) it was 12.8 µM (active); in the assay with CYP4A11 (gene 1579) it was 12.8 µM (active) and 6.48 µM (active).

For `CNC(=O)Oc1cccc(N=CN(C)C)c1`, the molecule was called inactive (in [1]; in [2]; with BCL2L11 (gene 10018); in assay [4]; with Caspase-3 (Homo sapiens); in [5]). Moreover, the molecule was classed as inactive (in assay [13]; in assay [6]; in assay [7]; in assay [8]; with CYP2C8 (gene 1558); with CYP2C9 (gene 1559)). The molecule was classed as inactive (in the assay with CYP2E1 (gene 1571); with CYP4A11 (gene 1579); in [9]; in assay [10]; in assay [11]).

The record behind these values is PubChem BioAssay (EPA / NIEHS).
